Inconclusive results are not listed. Where a call stands in place of a potency, no number is given. Activity calls are given as the source filed them. Calls follow the shape of the dose curve; as a rule, active = well fitted activation curve with a large enough effect in the repeat runs; inconclusive = weak or mixed curves; inactive = flat fitted curve, though single readings scatter.
Potency is read from the fitted curve at half-maximal effect.

A short description of this experiment: A CellTox Green Cytotoxicity Assay to monitor cytotoxicity in HEK293 cells - 8 hour (AID 1224884). Also: nearly all actives have a fitted effect of over 35% in size. The note with it: CellTox Green fluorescence; series mostly up to 76.8 µM. An excerpt:
National Center for Advancing Translational Sciences [NCATS]
NIH Chemical Genomics Center [NCGC]
U.S. Environmental Protection Agency [EPA]
National Institutes of Environmental Health Sciences [NIEHS]
National Toxicology Program [NTP]
Cell-based models are critical for drug discovery. Determining the natural cytotoxic effects resulting from test compounds is an essential research activity. A CellTox Green Cytotoxicity Assay to monitor cytotoxicity in real time of continues cell culture during 40 hours of the compound treatment was used to screen Tox21 10K library compounds in Hek293 cells. CellTox Green Cytotoxicity Assay is a nonlytic, homogeneous, biofluorescent method to measure cytotoxicity in cell culture after experimental manipulation. The assay system uses a proprietary asymmetric cyanine dye that is excluded from viable cells but preferentially stains the dead cell's DNA. […] Viable cells produce no appreciable increases in fluorescence. Therefore, the fluorescence signal produced by the binding interaction with dead cell DNA is proportional to cytotoxicity.
The mixture of Hek293 cell suspension and reagents were dispensed at 600cells/6 ul/well in 1536-well tissue culture treated black solid bottom plates using a Multidrop dispenser. After the assay plates were incubated at a 37 C/5% CO2 incubator for 5 hours, 23 nL of compounds dissolved in DMSO, positive and negative controls was transferred to the assay plate by a pintool work station. The plates were incubated at 37 C for 40 hours. The fluorescence intensity were measured at 0h, 8h, 16h, 24h, 32h and 40h time points using ViewLux plate reader during compound treatment.
`CN1CCOCC1`: the Potency entry is “inactive”. Then `CCC(=O)O[C@H]1[C@H](O[C@@H]2[C@@H](C)[C@H](O[C@H]3C[C@@](C)(OC)[C@@H](O)[C@H](C)O3)[C@@H](C)C(=O)O[C@H](CC)[C@@](C)(O)[C@H](O)[C@@H](C)C(=O)[C@H](C)C[C@@]2(C)O)O[C@H](C)C[C@@H]1N(C)C`, with “inactive”; and `CC1(C)OC(=O)NC1=O`, with “inactive”. Then `CN(C)/N=N/c1nc[nH]c1C(N)=O`, with “inactive”. Under `CC(C)=CCO` stands “inactive”; under `C/C=C/C(=O)N(CC)c1ccccc1C`, “inactive”; under `C1CN(SSN2CCOCC2)CCO1`, “inactive”. In the case of `O=Cc1ccccc1C=O`, the Potency entry is “inactive”. As to `CCCCCCCCCCC(CO)CCCCCCCC` (stereo not given), the Potency result is “inactive”. Then `COc1ccc(C(=O)c2ccccc2O)c(O)c1`, with “inactive”; and `NC[C@H](O)c1ccc(O)c(O)c1`, with “inactive”. Then `CC(C)(C)c1cccc(C(C)(C)C)c1O`, with “inactive”. In the case of `COC(=O)c1ccc(C)cc1`, the Potency result was “inactive”.

With `C=CCOC(=O)C(=C)C`, the Potency entry is “inactive”.

For the compound `O=S1(=O)CCCO1`, the Potency result was “inactive”. Under `c1ccc2c(c1)ccc1cc3c(ccc4ccccc43)cc12` stands “inactive”.

`IC(I)I`: the Potency result is “inactive”. Then `FC(F)(F)C(Cl)Br` (stereo not given), with “inactive”; and `C[C@]12C=CC(=O)C=C1CC[C@H]1[C@@H]3C[C@@H](O)[C@](O)(C(=O)CO)[C@@]3(C)C[C@H](O)[C@@]12F`, with “inactive”. Then `CCCCCCCC/C=C\CCCCCCCC(=O)O`, with “inactive”; and `CCCCCC1C(=O)CCC1CC(=O)OC` (stereo not given), with “inactive”; and `c1ccc2ncccc2c1`, with “inactive”. Under `Cc1ccc2c(c1)C(=O)OC2=O` stands “inactive”. On to `CC1(C)O[C@@H]2C[C@H]3[C@@H]4C[C@H](F)C5=CC(=O)C=C[C@]5(C)[C@@]4(F)[C@@H](O)C[C@]3(C)[C@]2(C(=O)CO)O1`, for which the Potency entry is “inactive”.

Turning to `NCCS(=O)(=O)O`, the Potency entry is “inactive”.

As to `OC[C@@H](O)[C@@H](O[C@@H]1O[C@H](CO)[C@H](O)[C@H](O)[C@H]1O)[C@H](O)[C@@H](O)CO`, the Potency entry is “inactive”. Under `COc1ccc2nc(N)sc2c1` stands “inactive”. `O=C(O)CCCCCCCCCCCC(=O)O`: the Potency result is “inactive”. Then `Cc1ccc(S(=O)(=O)O)cc1C`, with “inactive”. Under `Nc1cc(Cl)c(N)c(Cl)c1` stands “inactive”; under `Nc1cc([N+](=O)[O-])ccc1C(=O)O`, “inactive”. Then `CCCCCCCCCCCCCO`, with “inactive”; and `CCCCCCOCCOCCO`, with “inactive”; and `Nc1ccc(O)c(N)c1`, with “inactive”. As for `CCC(Cc1c(I)cc(I)c(N)c1I)C(=O)O` (stereo not given), the Potency entry was “inactive”.

As to `O=C1OC2(c3ccccc31)c1cc(I)c(O)c(I)c1Oc1c2cc(I)c(O)c1I`, the Potency was 13.3 µM (active) [middle of 4 runs].

Turning to `Cc1ccc([N+](=O)[O-])c(C)c1`, the Potency result was “inactive”. Then `Cc1ccc(N)c([N+](=O)[O-])c1`, with “inactive”. Turning to `CC1=CC(C)(C)Nc2ccccc21`, the Potency result was “inactive”. Then `Clc1ccc(Sc2cc(Cl)c(Cl)cc2Cl)cc1`, with “inactive”.

These data come from PubChem BioAssay (Tox21).
